# Measurements reported in the supplement of paper PMC10037445.
# In all, about 2,900 compounds were measured (“NF-kB SEAP reporter activity, fold change vs agonist alone”: median about 0.99, highest 2% from about 2.6 on). What follows is part of a selection rich in the highest values, with near analogues and random picks from the rest.
# What was measured:
# RAW-Dual [1] = assay: NF-kB SEAP reporter activity, fold change vs agonist alone; higher = enhanced NF-kB activity; conditions: library stock concentration (final ~1000-fold dilution): 10 mM
# Outline: (§1)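 Reporter activity is given as fold change relative to agonist-alone wells. To measure it, 50 nL of library stock was pin-tooled onto RAW-Dual macrophages (50,000 cells/well, DMEM, 384-well plates), a PRR agonist followed 1 h later, and cells stayed at 37 °C, 5% CO2. Twenty hours on, supernatant was assayed for IRF (QuantiLuc luminescence) and NF-κB (QuantiBlue, 620 nm absorbance), and wells under 70% of agonist-control IncuCyte confluency in both mask sets were marked cytotoxic.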
# RAW-Dual [2] = assay: NF-kB SEAP reporter activity, fold change vs agonist alone; cytotoxicity flag (confluency mask): not cytotoxic; higher = enhanced NF-kB activity
# Outline: as §1
# RAW-Dual [3] = assay: NF-kB SEAP reporter activity, fold change vs agonist alone; cytotoxicity flag (confluency mask): cytotoxic (confluency <70% of control); higher = enhanced NF-kB activity
# Outline: as §1
# [4] = cytotoxicity flag (confluency mask): not cytotoxic, agonist: Imiquimod (TLR7) […]
# [5] = cytotoxicity flag (confluency mask): not cytotoxic, agonist: MPLA (TLR4) […]
# [6] = agonist: ODN 1826 (TLR9) 0.5 ug/mL
# [7] = agonist: Pam2CSK4 (TLR2/6) 0.1 ug/mL
# [8] = agonist: Pam3CSK4 (TLR2/1) 0.1 ug/mL
# [9] = cytotoxicity flag (confluency mask): cytotoxic (confluency <70% of control), agonist: Imiquimod (TLR7) […]
# [10] = cytotoxicity flag (confluency mask): cytotoxic (confluency <70% of control), agonist: MPLA (TLR4) […]
smiles,measurement,setting,value
O=C(Nc1ccccc1C(=O)NC1CCCCNC1=O)c1cc2ccccc2s1 (stereo unspecified),NF-kB SEAP reporter activity,RAW-Dual [1]; [4],1.06
same,NF-kB SEAP reporter activity,RAW-Dual [1]; [5],1.16
O=C(Nc1ccccc1C(=O)NC1CCCCNC1=O)c1cc2ccccc2s1 (stereo unspecified) (library stock concentration (final ~1000-fold dilution): 10 mM),NF-kB SEAP reporter activity,RAW-Dual [2]; agonist: LPS (TLR4) 0.1 ug/mL,2.62
same,NF-kB SEAP reporter activity,RAW-Dual [2]; [6],1.04
same,NF-kB SEAP reporter activity,RAW-Dual [2]; [7],1.1
same,NF-kB SEAP reporter activity,RAW-Dual [2]; [8],1.47
CC12CC(O)C3CC1(OC1OC(CO)C(O)C(O)C1O)C3(COC(=O)c1ccccc1)C(=O)O2 (stereo unspecified),NF-kB SEAP reporter activity,RAW-Dual [1]; [4],0.925
same,NF-kB SEAP reporter activity,RAW-Dual [1]; [5],1.04
CC12CC(O)C3CC1(OC1OC(CO)C(O)C(O)C1O)C3(COC(=O)c1ccccc1)C(=O)O2 (stereo unspecified) (library stock concentration (final ~1000-fold dilution): 10 mM),NF-kB SEAP reporter activity,RAW-Dual [2]; agonist: LPS (TLR4) 0.1 ug/mL,1.33
same,NF-kB SEAP reporter activity,RAW-Dual [2]; [6],0.943
same,NF-kB SEAP reporter activity,RAW-Dual [2]; [7],1.11
same,NF-kB SEAP reporter activity,RAW-Dual [2]; [8],1.16
CN(c1ncccc1CNc1nc(Nc2ccc3c(c2)CC(=O)N3)ncc1C(F)(F)F)S(C)(=O)=O.Cl (library stock concentration (final ~1000-fold dilution): 10 mM),NF-kB SEAP reporter activity,RAW-Dual [3]; agonist: LPS (TLR4) 0.1 ug/mL,0.194
same,NF-kB SEAP reporter activity,RAW-Dual [3]; [6],0.29
same,NF-kB SEAP reporter activity,RAW-Dual [3]; [7],0.0618
same,NF-kB SEAP reporter activity,RAW-Dual [3]; [8],0.135
CN(c1ncccc1CNc1nc(Nc2ccc3c(c2)CC(=O)N3)ncc1C(F)(F)F)S(C)(=O)=O.Cl,NF-kB SEAP reporter activity,RAW-Dual [1]; [9],0.169
same,NF-kB SEAP reporter activity,RAW-Dual [1]; [10],0.247
CC1OC(OC2C(CO)OC(OC3C(CO)OC(O)C(O)C3O)C(O)C2O)C(O)C(O)C1NC1C=C(CO)C(O)C(O)C1O (stereo unspecified),NF-kB SEAP reporter activity,RAW-Dual [1]; [4],0.983
same,NF-kB SEAP reporter activity,RAW-Dual [1]; [5],0.951
CC1OC(OC2C(CO)OC(OC3C(CO)OC(O)C(O)C3O)C(O)C2O)C(O)C(O)C1NC1C=C(CO)C(O)C(O)C1O (stereo unspecified) (library stock concentration (final ~1000-fold dilution): 10 mM),NF-kB SEAP reporter activity,RAW-Dual [2]; agonist: LPS (TLR4) 0.1 ug/mL,1.19
same,NF-kB SEAP reporter activity,RAW-Dual [2]; [6],1.03
same,NF-kB SEAP reporter activity,RAW-Dual [2]; [7],1.02
same,NF-kB SEAP reporter activity,RAW-Dual [2]; [8],1.06
CCOC(=O)c1cnc2ccc(-c3cncc(NS(=O)(=O)c4ccccc4)c3)cn12,NF-kB SEAP reporter activity,RAW-Dual [1]; [9],1.31
same,NF-kB SEAP reporter activity,RAW-Dual [1]; [10],2.94
Nc1nc2cc(-c3ccc4ncc(C(=O)N5CCOCC5)n4c3)ccc2o1 (library stock concentration (final ~1000-fold dilution): 10 mM),NF-kB SEAP reporter activity,RAW-Dual [2]; agonist: LPS (TLR4) 0.1 ug/mL,0.841
same,NF-kB SEAP reporter activity,RAW-Dual [2]; [6],1.02
same,NF-kB SEAP reporter activity,RAW-Dual [2]; [7],0.774
same,NF-kB SEAP reporter activity,RAW-Dual [2]; [8],0.811
CCOC(=O)c1cnc2ccc(-c3cncc(NS(=O)(=O)c4ccccc4)c3)cn12 (library stock concentration (final ~1000-fold dilution): 10 mM),NF-kB SEAP reporter activity,RAW-Dual [3]; agonist: LPS (TLR4) 0.1 ug/mL,7.43
same,NF-kB SEAP reporter activity,RAW-Dual [3]; [6],2.4
same,NF-kB SEAP reporter activity,RAW-Dual [3]; [7],1.68
same,NF-kB SEAP reporter activity,RAW-Dual [3]; [8],3.96
Nc1nc2cc(-c3ccc4ncc(C(=O)N5CCOCC5)n4c3)ccc2o1,NF-kB SEAP reporter activity,RAW-Dual [1]; [4],1.09
same,NF-kB SEAP reporter activity,RAW-Dual [1]; [5],1.09
